NPR2 activator: GC-B (human) receptor activation; P20594; HEK293-GC-B cells, CNP EC30, cGMP TR-FRET; 0% at EC30 CNP, 100% saturating CNP; activation, % at 10 µM; 0.11% of 370,000 active;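 active means activation at 10 µM reaching about 35% in either raw or pattern-adjusted values, limit read from the data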
GC-A act: GC-A (human) enzyme activation; HEK293 GC-A cells, cGMP TR-FRET, EC30 ANP; 0% at EC30 ANP, 100% saturating ANP; activation, % at 10 µM; 0.14% of 370,000 active; in the data active means activation above about 40%
Target sequence (P16066 whole entry, looked up): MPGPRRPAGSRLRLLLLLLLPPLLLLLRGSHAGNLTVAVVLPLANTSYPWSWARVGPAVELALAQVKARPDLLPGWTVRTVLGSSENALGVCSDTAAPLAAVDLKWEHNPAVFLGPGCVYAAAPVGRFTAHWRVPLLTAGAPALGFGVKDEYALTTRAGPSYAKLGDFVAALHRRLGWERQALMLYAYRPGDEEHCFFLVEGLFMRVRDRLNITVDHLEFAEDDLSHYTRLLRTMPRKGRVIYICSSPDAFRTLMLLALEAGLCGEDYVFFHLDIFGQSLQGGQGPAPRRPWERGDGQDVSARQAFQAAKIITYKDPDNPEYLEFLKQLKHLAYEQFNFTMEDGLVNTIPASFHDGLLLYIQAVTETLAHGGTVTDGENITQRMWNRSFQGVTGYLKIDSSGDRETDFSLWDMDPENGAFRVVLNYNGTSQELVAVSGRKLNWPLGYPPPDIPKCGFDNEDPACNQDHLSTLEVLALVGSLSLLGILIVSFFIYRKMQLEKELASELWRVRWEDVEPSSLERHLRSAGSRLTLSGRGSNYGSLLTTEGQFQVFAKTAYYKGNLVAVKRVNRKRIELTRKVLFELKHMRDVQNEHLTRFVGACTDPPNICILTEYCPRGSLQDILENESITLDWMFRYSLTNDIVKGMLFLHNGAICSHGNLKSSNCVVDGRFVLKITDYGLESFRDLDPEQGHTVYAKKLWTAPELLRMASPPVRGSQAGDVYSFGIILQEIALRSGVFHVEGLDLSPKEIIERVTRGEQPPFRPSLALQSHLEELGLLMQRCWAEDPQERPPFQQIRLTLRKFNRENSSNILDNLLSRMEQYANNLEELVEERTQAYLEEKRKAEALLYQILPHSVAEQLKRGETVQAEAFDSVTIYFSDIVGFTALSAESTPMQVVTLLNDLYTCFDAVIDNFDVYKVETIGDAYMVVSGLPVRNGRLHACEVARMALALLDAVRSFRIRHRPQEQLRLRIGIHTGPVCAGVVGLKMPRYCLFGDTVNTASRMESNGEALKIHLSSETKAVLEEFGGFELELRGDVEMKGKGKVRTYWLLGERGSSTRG
Exocytosis inh: lytic granule exocytosis inhibition | TALL-104 LAMP-1 surface exposure, flow cytometry; cells stimulated with thapsigargin and PMA | AID 651702 | inhibition, % at 10 µM | 0.66% of 360,000 active;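 active means inhibition above about 55%, limit read from the data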
Myeloid diff 2: promotes myeloid progenitor differentiation | ER-HoxA9 myeloid progenitors, lysozyme-GFP differentiation, flow cytometry | calls only at 10 µM | AID 624256 | 1% of 360,000 active;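 active means normalized GFP-positive differentiation at or above the plate's own cutoff, the solvent-only control mean plus 3 SD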;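 further: cells exposed to compound for four days before flow analysis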
Myeloid diff: compounds promoting myeloid differentiation. shares compounds with Myeloid diff 2. ER-HoxA9 myeloid progenitors, GFP/Mac1 double-positive flow. calls only. 2% of 2,300 active. AID 651706;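 active means share of green or green-and-red cells above 9 and 9% in run 1 or 4 and 3% in run 2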
GFP autofluor: compound fluorescence in myeloid differentiation counter-screen | shares compounds with Myeloid diff 2 | ER-HoxA9 myeloid progenitors, no estrogen, GFP autofluorescence flow cytometry; vehicle wells 0%, positive control 100% | fluorescence response, % (test concentration not listed) | 7.4% of 2,300 active;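 active means over 5% cells positive for green fluorescent reporter, or over 2% positive for both it and APC stain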;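 further: range taken on the double positive population between DMSO and positive control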
An asterisk follows results filed as active; i = inactive; ? = inconclusive; . = not tested or not shown; + = active, no number. The list is not random: actives were taken first. Their share in the collection is about 1.8%.

SMILES	NPR2 activator	GC-A act	Exocytosis inh	Myeloid diff 2	Myeloid diff	GFP autofluor
Cn1c(=O)oc2cc(S(=O)(=O)N3CCCC(C(=O)NCc4ccc5c(c4)OCO5)C3)ccc21 (stereo not given)	-0.4	-4.6	2.6	i	.	.
Cc1ccsc1CN(C)CC(=O)NCC(=O)Nc1ccc(F)c(F)c1F	-0.4	2.5	-1.7	+	i	4.2
COc1cccc2c(NCc3ccccc3)nc(-n3c(N)nc4ccccc43)nc12	-0.6	0.6	.	.	.	.
COc1ccc(CN2C3=NC(c4ccccc4)CC(=O)N3/C(=C\c3ccccc3)C2c2ccccc2)c(OC)c1 (stereo not given)	-19.3	-22.6	.	.	.	.
C/C(=C/c1ccccc1)C(=O)N1CCC(C)CC1	5.9	-4.6	7.4	i	i	0.4
O=C1c2ccccc2C(=O)C1Cc1cccc2ccccc12	0.3	1.6	26.3	i	i	0.0
Cc1ccc(/C=N/Nc2nc3ccccc3s2)o1	-8.3	-0.7	-0.5	i	i	0.0
COc1ccc(-c2cc(NC(C)=O)c3ncc(-c4ccc(OC)c(OC)c4)n3c2)cc1OC	6.1	20.2	36.0	i	.	.
CCN(CC)C(=O)CSc1nnc([C@H](CCSC)NC(=O)OC(C)(C)C)o1	0.4	3.1	-2.5	i	.	.
COc1ccccc1CN[C@@H]1CC[C@@]23CCCN2C(=O)CCC[C@H]3C1	-5.4	-1.2	.	.	.	.
CCCCCNc1nc2sc3c(c2c(=O)n1-c1cccc(Cl)c1)CCN(C)C3	-2.1	20.2	9.8	+	i	0.8
O=C1CCCN1CCCNS(=O)(=O)c1ccc(Cl)c(C(=O)N2CCOCC2)c1	8.9	0.5	2.5	i	i	0.0
COc1ccc(CN(C)c2ccc(S(=O)(=O)N3CCN(C)CC3)cc2[N+](=O)[O-])cc1OC	6.8	4.3	-1.4	i	i	0.9
Cc1cc(C)cc(NC(=O)C2CCCC2)c1	-1.2	0.0	-1.1	+	i	0.0
O=C(C1CCN(c2ncnc3c2sc2cccc(F)c23)CC1)N1CCN(C(=O)C2CCCO2)CC1 (stereo not given)	-8.6	6.2	.	.	.	.
COC(=O)[C@]12C[C@H](CC(=O)N3CCN(C(=O)C4CC4)CC3)C(=O)N(CCC3=CCCCC3)C1=C[C@H](C1CCCC1)O[C@@H]2C	-8.6	-1.9	.	.	.	.
CC1(C)Cc2nc3sc4c(OCc5ccccc5)ncnc4c3cc2CO1	9.4	16.4	-0.8	i	.	.
CC1=C(C(=O)Nc2ccccc2C(=O)NCc2ccccc2)SCCO1	3.0	1.7	9.4	i	.	.
O=C(NNC1=Nc2cccc3cccc1c23)c1ccc(Br)cc1	-0.9	-10.3	-2.1	+	i	12.4*
CCOC(=O)CC(=O)CSc1nc(C)cc(-c2cccnc2)c1C#N	-4.9	0.1	0.0	i	i	0.3
Cn1c(=O)c2cc(S(=O)(=O)NCCC(=O)NCCC3=CCCCC3)ccc2n(C)c1=O	0.4	-3.1	-2.5	+	i	0.6
CC(=O)Nc1ccc(CC(=O)NCCC(c2ccccc2)c2ccccc2)cc1	3.7	-6.0	-8.3	+	i	0.0
O=[N+]([O-])c1cccc(-c2nc(-c3ccncc3)no2)c1	7.7	-2.7	0.3	+	i	2.5
O=C(Nc1cccc(S(=O)(=O)N2CCCCC2)c1)c1ccc2c(=O)n3c(nc2c1)CCCCC3	1.3	4.7	0.8	i	i	0.0
N#Cc1nn(-c2ccccc2)nc1N1CCCCC1	-7.3	-5.0	-2.0	+	i	0.0
SMILES	NPR2 activator	GC-A act	Exocytosis inh	Myeloid diff 2	Myeloid diff	GFP autofluor
C=CCN(C(=O)[C@@H](C)[C@@H](O)c1ccc2ccccc2c1)c1ccccc1	0.6	-3.4	.	.	.	.
Cc1ccc(NC(=O)CSCC(=O)NCc2cccc(C(F)(F)F)c2)cc1	-11.1	0.1	5.8	+	i	0.3
CCc1ccc(NC(=O)COC(=O)c2nc3nc(C)cc(C)n3n2)cc1	-5.3	-0.8	-1.1	i	.	.
Cc1ccccc1S(=O)(=O)N1CCCc2nc(-c3ccc(Br)cc3)ccc21	-3.8	5.5	.	.	.	.
O=C(Nc1cccc(NC(=O)c2nccc3ccccc23)c1)c1ccco1	4.4	5.3	3.5	+	i	0.4
COc1ccc(Cn2c(=O)oc3ccc(C)cc32)cc1OC	1.0	1.7	-0.5	+	i	0.0
O=C(c1ccoc1)N1CCN(c2cc(-c3ccco3)nc3cc(-c4ccco4)nn23)CC1	-12.3	-3.3	.	.	.	.
COc1ccc(/C=C/c2cccc[n+]2C)c(O)c1	-10.3	-12.3	-2.7	i	+	1.0
CSc1nc(N)nc2c1ncn2CC(=O)NCCCN1CCCC1=O	-1.8	-1.9	3.7	i	.	.
CC(C=CC(O)=C1C(=O)CNC1=O)=C[C@@H](C)C1OC2(C)OC(C(=O)C3O[C@@]32C)C1C (stereo not given in full)	1.0	2.2	-3.7	i	.	.
c1ccc2nc(-c3ccc(N4CCOCC4)cc3)ccc2c1	14.4	12.4	0.1	i	.	.
Oc1ccc(N2CCN(c3nnnn3-c3ccccc3)CC2)cc1	-1.1	1.7	-1.9	+	i	0.0
CC(C)C[C@H]1COc2cccc(F)c2S(=O)(=O)N1Cc1cn(CC2CCCCC2)nn1	3.2	2.6	.	.	.	.
CCSc1nc2sc3c(c2c(=O)n1-c1ccccc1)CCN(C(C)C)C3	-1.1	13.0	0.9	+	i	4.9
CCC(C)N(C(=O)CN1C(=O)C2CCCCN2C(=O)c2ccccc21)C(C)CC (stereo not given)	2.4	-1.5	.	.	.	.
CCN1CCN(Cc2cccc(Oc3ccc(Cl)cc3)c2)CC1	4.2	3.3	2.2	+	i	0.5
Cc1ccc(S(=O)(=O)c2cc3c(=O)n4cccc(C)c4nc3n(C3CCCCC3)c2=N)cc1	.	.	8.0	?	.	.
CC1CC(C)CN(CCCNC(=O)CCC(=O)N2CCOc3ccccc32)C1 (stereo not given)	4.6	2.8	-1.3	i	i	0.0
CC(C)c1cc(C(C)C)c(S(=O)(=O)N2CCCC(C(=O)NCc3cccs3)C2)c(C(C)C)c1 (stereo not given)	-1.9	-3.0	.	.	.	.
Cc1cc(C(=O)COC(=O)Cc2n[nH]c(=O)c3ccccc23)c(C)n1-c1ccc2c(c1)OCO2	2.2	3.5	0.2	+	i	0.7
Cc1cccc(NC(=O)CC2CCC2)c1	-1.6	-0.4	-0.5	i	i	0.3
C[C@H]1[C@H](c2ccccc2)Oc2cccc(N3CCCC3)c2S(=O)(=O)N1Cc1cccc(F)c1	3.9	1.9	.	.	.	.
O=C(O)c1ccc(-n2cccc2/C=C2/NC(=O)N(c3cccc(Cl)c3)C2=O)cc1	-5.0	-10.6	5.6	+	i	0.2
COc1ccc(S[C@]2(C(=O)N3CCCC3)CC(=O)N(c3ccccc3OC)[C@@H]2c2ccc(OC)cc2)cc1	-1.2	-2.5	.	.	.	.
